In PubChem BioAssay:
Active and inactive are the calls of the source. Unless noted, no rule for the calls is given here.

How the values were obtained:
[1] = HepG2 liver cancer cell viability effects, profiling panel, resazurin fluorescence, 24 h, PK04 Diversity Set (AID 1172); settings: higher = more signal
[2] = basal S. cerevisiae growth modulation, no modifier, primary screen, OD600, strain BY4716, 24 h, basal condition (AID 1173); settings: OD600, 24 h, higher = more signal, called active from +8 up or from −8 down
[3] = MM1S myeloma cell viability, profiling panel, resazurin fluorescence, basal, 24 h, PK04 Diversity Set (AID 1174); settings: higher = more signal, called active from +8 up or from −8 down;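 also: MM1S multiple myeloma cell line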
[4] = target: Dihydroorotate dehydrogenase (quinone), mitochondrial (Plasmodium falciparum (isolate 3D7)) (UniProt Q08210); assay: PfDHODH enzyme inhibitors, primary screen, biochemical, C-terminal His tag, absorbance 600 nm (AID 1175); settings: DCIP absorbance 600 nm, higher = more signal, called active from +8 up or from −8 down;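 also: recombinant parasite enzyme with a five histidine tag at its C terminus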
Sequence of Dihydroorotate dehydrogenase (quinone), mitochondrial (Plasmodium falciparum (isolate 3D7)) (Q08210 whole entry, looked up): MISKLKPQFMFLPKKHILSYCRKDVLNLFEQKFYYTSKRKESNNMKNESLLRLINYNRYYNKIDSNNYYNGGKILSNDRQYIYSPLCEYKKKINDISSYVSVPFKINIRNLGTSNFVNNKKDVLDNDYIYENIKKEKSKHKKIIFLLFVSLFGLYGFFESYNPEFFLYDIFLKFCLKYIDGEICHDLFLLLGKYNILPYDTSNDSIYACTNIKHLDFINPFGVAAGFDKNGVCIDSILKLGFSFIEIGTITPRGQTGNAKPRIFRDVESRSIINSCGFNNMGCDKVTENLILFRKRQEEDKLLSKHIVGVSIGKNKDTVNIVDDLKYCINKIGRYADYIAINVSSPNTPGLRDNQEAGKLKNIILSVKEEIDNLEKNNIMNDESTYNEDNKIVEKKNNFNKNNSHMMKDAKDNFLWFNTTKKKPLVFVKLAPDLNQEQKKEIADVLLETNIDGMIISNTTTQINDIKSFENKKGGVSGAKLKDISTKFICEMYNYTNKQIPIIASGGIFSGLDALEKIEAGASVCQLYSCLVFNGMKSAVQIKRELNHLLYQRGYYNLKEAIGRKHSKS

[5] = S. cerevisiae RM11-1a growth modifiers, primary screen, strain RM11-1a, OD600, basal, 24 h (AID 1177); settings: OD600, 24 h, higher = more signal, called active from +8 up or from −8 down;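 also: cultures grown under basal conditions with no added stressor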
[6] = E. coli acrAB mutant growth effects, primary screen, E. coli filamentation inducers, strain DRC39, OD650, 24 h (AID 1178); settings: higher = more signal, called active from +8 up or from −8 down;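 also: growth measured as culture turbidity by optical density at 650 nm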
[7] = E. coli acrAB mutant growth effects, primary screen, E. coli filamentation inducers, strain DRC39, OD650, 48 h (AID 1179);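 also: screen aims at cell division blockers that make cells filament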; settings: E. coli DRC39 delta-acrAB growth, higher = more signal, called active from +8 up or from −8 down
[8] = RPMI8226 myeloma cell viability, profiling panel, resazurin fluorescence, basal, 24 h, PK04 Diversity Set (AID 1180); settings: higher = more signal;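 also: RPMI8826 multiple myeloma cell line at 5000 cells per well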
[9] = target: E3 ubiquitin-protein ligase XIAP (Homo sapiens) (UniProt P98170); assay: XIAP binders, primary screen, biophysical, small-molecule microarray, fluorescence 635 nm (AID 1181); settings: small-molecule microarray binding, higher = more signal;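 also: score merges 667 nm emission and signal to noise over triplicate slides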
Sequence of E3 ubiquitin-protein ligase XIAP (Homo sapiens) (P98170 whole entry, looked up): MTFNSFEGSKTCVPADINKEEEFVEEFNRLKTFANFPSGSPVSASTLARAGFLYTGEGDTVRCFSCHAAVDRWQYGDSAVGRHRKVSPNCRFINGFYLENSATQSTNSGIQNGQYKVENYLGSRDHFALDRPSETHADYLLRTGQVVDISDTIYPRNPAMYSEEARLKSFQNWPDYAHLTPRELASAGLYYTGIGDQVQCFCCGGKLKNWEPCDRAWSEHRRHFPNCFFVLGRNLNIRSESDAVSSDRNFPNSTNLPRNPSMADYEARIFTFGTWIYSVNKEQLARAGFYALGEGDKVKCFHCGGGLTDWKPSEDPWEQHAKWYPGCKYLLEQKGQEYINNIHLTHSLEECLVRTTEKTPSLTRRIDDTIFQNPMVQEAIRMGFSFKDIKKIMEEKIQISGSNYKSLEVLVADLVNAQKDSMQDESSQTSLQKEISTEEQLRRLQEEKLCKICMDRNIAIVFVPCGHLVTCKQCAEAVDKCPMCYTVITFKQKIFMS

[10] = system: XIP peptide (Xip251-270) binding; assay: small-molecule binders of XIP peptide, primary screen, biochemical, small-molecule microarray, fluorescence 635/667 nm, 0.1 µg/mL protein (AID 1182); settings: fluorescent protein binding, 635 nm, higher = more signal, called active from +8 up or from −8 down
XIP peptide (Xip251-270) = assay: small-molecule binders of XIP peptide, primary screen, biochemical, small-molecule microarray, fluorescence 635/667 nm, 0.5 µg/mL protein (AID 1183); settings: small-molecule microarray binding, fluorescence 635 nm; higher = more signal
[11] = Plasmodium falciparum growth inhibition, primary screen, strain 3D7, DAPI fluorescence, 100 nL (AID 1184);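 also: parasites grown inside human red blood cells in medium with human serum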; settings: P. falciparum 3D7 growth, 3 d, higher = more signal
[12] = target: Homeobox protein Hox-A13 (Mus musculus) (UniProt Q62424); assay: inhibitors of HoxA13-DNA binding, primary screen, biochemical, fluorescence polarization, labeled oligonucleotide (AID 1185); settings: 15 min, higher = more signal, called active from +8 up or from −8 down
Sequence of Homeobox protein Hox-A13 (Mus musculus) (Q62424 whole entry, looked up): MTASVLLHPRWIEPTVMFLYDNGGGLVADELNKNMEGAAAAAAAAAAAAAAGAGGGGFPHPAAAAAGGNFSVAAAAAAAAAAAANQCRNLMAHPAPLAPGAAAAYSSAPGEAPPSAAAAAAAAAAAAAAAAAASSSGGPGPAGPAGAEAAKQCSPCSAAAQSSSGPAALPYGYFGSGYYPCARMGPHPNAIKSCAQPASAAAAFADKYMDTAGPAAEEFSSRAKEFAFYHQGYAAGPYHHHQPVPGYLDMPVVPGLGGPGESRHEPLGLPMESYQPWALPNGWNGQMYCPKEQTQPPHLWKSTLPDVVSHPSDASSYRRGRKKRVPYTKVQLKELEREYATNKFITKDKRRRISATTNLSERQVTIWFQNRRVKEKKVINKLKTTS

[13] = inhibitors of hydroxyurea-induced Chk1 phosphorylation, primary screen, imaging, HeLa, phospho-Chk1 antibody, percent positive cells (AID 1186); settings: hydroxyurea-induced phospho-Chk1 immunofluorescence imaging, higher = more signal
[14] = inhibitors of hydroxyurea-induced Chk1 phosphorylation, primary screen, imaging, HeLa, phospho-Chk1 nuclear intensity (AID 1187); settings: hydroxyurea-induced phospho-Chk1 immunofluorescence imaging, higher = more signal

SMILES | z-score [1] | z-score [2] | z-score [3] | composite z-score [4] | z-score [5] | z-score [6] | z-score [7] | z-score [8] | composite z-score [9] | composite z-score [10] | composite z-score (XIP peptide (Xip251-270)) | z-score [11] | z-score [12] | z-score [13] | z-score [14]
C=CCN1C(=O)[C@@]2(O[C@@H](CCn3cc([C@H](O)c4ccccc4)nn3)[C@H]([Si](C)(C)c3ccc(OC)cc3)[C@H]2C)c2cc(N3CCOC3=O)ccc21 | -0.555 | -1.5 (inactive) | -0.365 (inactive) | -1.47 (inactive) | -1.57 (inactive) | 1.41 (inactive) | 0.391 (inactive) | -1.24 | 0.076 | 0.0505 (inactive) | -0.52 | -2.71 | -4.69 (inactive) | -1.49 (inactive) | -1.43 (inactive)
C=CCC(OC(C)=O)[C@@H]1[C@@H](N(Cc2cc3ccccc3o2)C(=O)c2ccc(C)cc2)c2cc(OCCCO)ccc2N1C(=O)c1ccc2ccccc2n1 (some centres not stated) | 1.8 | -0.934 (inactive) | 1.37 (inactive) | 0.309 (inactive) | -0.0157 (inactive) | 1.74 (inactive) | 1.42 (inactive) | 0.585 | 0.437 | 0.167 (inactive) | -0.442 | -0.863 | -1.79 (inactive) | 0.347 (inactive) | 0.295 (inactive)
CO[C@H]1O[C@H](CO)[C@@H](OC(=O)Nc2ccccc2)[C@H](OC(=O)Nc2ccc3c(c2)OCO3)[C@@H]1OC(=O)Nc1ccc2c(c1)OCO2 | -0.667 | -0.0273 (inactive) | 0.238 (inactive) | -0.167 (inactive) | 1.21 (inactive) | 1.84 (inactive) | 0.228 (inactive) | -0.365 | 0.136 | 2.23 (inactive) | 0.863 | -1.9 | -9.6 (active) | 0.149 (inactive) | 0.121 (inactive)
COc1cccc([C@H]2N[C@H](C(=O)O)CC[C@@H]2C)c1 | -0.104 | -1.03 (inactive) | 0.975 (inactive) | -2.33 (inactive) | -0.393 (inactive) | -0.914 (inactive) | -0.83 (inactive) | 0.761 | 0.169 | 0.253 (inactive) | -0.567 | -1.4 | 3.05 (inactive) |  | 
CCOC(=O)[C@H]1C/C=C/C[C@H](C(=O)OCC)C(=O)O[C@H]2[C@@H](OC)O[C@H](CO)[C@@H](OC(=O)Nc3ccc(Br)cc3)[C@@H]2OC1=O | -6.68 | -1.68 (inactive) | -9.26 (active) | -1.48 (inactive) | 0.424 (inactive) | 1.65 (inactive) | 1.93 (inactive) | -7.26 | 0.0223 | 0.709 (inactive) | 0.867 | -1.85 | -0.239 (inactive) | -0.181 (inactive) | -0.26 (inactive)
CO[C@H]1COC(=O)[C@@H](Cc2ccccc2)NC(=O)[C@@H](C)COC(=O)CC=C[C@@H]1C | 0.344 | -1.14 (inactive) | 1.1 (inactive) | 0.0602 (inactive) | -0.213 (inactive) | 1.24 (inactive) | 0.639 (inactive) | 0.763 | 0.785 | -0.404 (inactive) | 0.43 | -0.0923 | -0.866 (inactive) |  | 
COCCCNC(=O)[C@@]1(Sc2ccc(C)cc2)CC(=O)N(Cc2cc(C(F)(F)F)cc(C(F)(F)F)c2)[C@@H]1c1ccc(CO)cc1I | -0.125 | -3.95 (inactive) | -2.01 (inactive) | -0.625 (inactive) | -2.16 (inactive) | 0.818 (inactive) | 0.328 (inactive) | -1.2 | 0.0425 | -0.291 (inactive) | -0.413 | -0.709 | -1.21 (inactive) | 0.007 (inactive) | 0.283 (inactive)
C=CC[C@]1(C(N)=O)N=C(c2ccc(OCCCO)cc2)O[C@H]1c1ccccc1CN=[N+]=[N-] | 0.394 | -1.06 (inactive) | 1.06 (inactive) | 0.199 (inactive) | -0.592 (inactive) | 2.91 (inactive) | 1.21 (inactive) | 1.1 | -0.16 | 0.914 (inactive) | -0.313 | -2.04 | -2.82 (inactive) | -0.273 (inactive) | 0.168 (inactive)
Cc1ccc(S(=O)(=O)c2cc3oc2CC[C@@H](CO)NC(=O)N(C)Cc2cn(nn2)C[C@H](Cc2ccccc2)NC3=O)cc1 | 1.02 | -2.64 (inactive) | 1.42 (inactive) | 0.164 (inactive) | 0.288 (inactive) | 1.74 (inactive) | 1.3 (inactive) | 1.03 | 0.0975 | -0.126 (inactive) | -0.612 | -0.746 | -4.42 (inactive) | -0.131 (inactive) | -0.0334 (inactive)
C[C@H]1COC(=O)[C@@H]2CCCN2C(=O)[C@@H](C)COC(=O)[C@@H]2CCCN2C1=O | 0.678 | -0.978 (inactive) | 0.93 (inactive) | -0.0223 (inactive) | -0.691 (inactive) | 0.825 (inactive) | -0.0322 (inactive) | 0.73 | -0.294 | -0.0153 (inactive) | 0.454 | -0.12 | -5.05 (inactive) |  | 
COC(=O)C1=C(C)N(Cc2ccccc2)c2c(C(=O)OC)c(C(=O)OC)c(C(=O)OC)c(=O)n2[C@@H]1c1ccccc1 | 1.23 | -1.71 (inactive) | -0.364 (inactive) | 0.295 (inactive) | -1.05 (inactive) | -0.0311 (inactive) | 0.0198 (inactive) | 0.512 | -0.0841 | 0.17 (inactive) | -0.0775 | 0.149 | -2.2 (inactive) |  | 
